From PubChem BioAssay (EPA / NIEHS)
Results filed as inconclusive are left out. Active and inactive are the calls of the source. Rule for the calls: active = hit-call score of the fitted dose curve at least 0.9, where 1 is the maximum; inconclusive = response in the unintended direction; inactive = score below 0.9.

The molecules below were run against human Opioid Receptor Mu (Opiate Mu), OPRM1 (gene 4988) (UniProt P35372) (assay: NVS_GPCR_hOpiate_mu: NovaScreen (NVS) G Protein-Coupled Receptor Assay for human Opioid Receptor Mu (Opiate Mu) (AID 2283290);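 note: hits lower bound tracer signal versus DMSO meaning displacement of the ligand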).
Chain of human Opioid Receptor Mu (Opiate Mu), OPRM1 (gene 4988) (P35372 whole entry, looked up): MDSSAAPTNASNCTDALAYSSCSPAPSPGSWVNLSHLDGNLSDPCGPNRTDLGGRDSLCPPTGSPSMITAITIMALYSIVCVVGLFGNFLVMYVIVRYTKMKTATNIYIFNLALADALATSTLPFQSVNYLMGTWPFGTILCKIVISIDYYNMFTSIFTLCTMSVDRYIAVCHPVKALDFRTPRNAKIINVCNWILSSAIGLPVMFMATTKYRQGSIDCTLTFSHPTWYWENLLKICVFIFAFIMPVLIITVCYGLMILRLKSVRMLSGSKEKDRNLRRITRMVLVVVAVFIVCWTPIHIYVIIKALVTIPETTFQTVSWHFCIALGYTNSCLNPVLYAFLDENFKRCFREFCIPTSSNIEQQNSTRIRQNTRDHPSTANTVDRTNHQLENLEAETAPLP
Summary of the method: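 Cell-free radioligand binding to membranes from CHO cells expressing the receptor; bound tracer measured by filter-based scintillation counting 2.5 hours after dosing. Loss of signal versus DMSO baseline reflects displacement; primary screen at 25 uM in duplicate, actives followed up in concentration series.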
For CC/C=C\C/C=C\C/C=C\CCCCCCCC(=O)OC, the AC50 was 16.1 µM (active).
CC1=C(O)C(=O)C(C)O1 (centres undefined) was tested, and the outcome was “inactive”.
For CC(C)CCCCCOC(=O)CS, the AC50 was 39.8 µM (active).
CC(C=O)c1ccccc1 (centres undefined) was tested, and the outcome was “inactive”.
